This passage reports residual activity results from ChEMBL document CHEMBL2218924, “A broad activity screen in support of a chemogenomic map for kinase signalling research and drug discovery” (Biochem J, 2013).

The target of assay [1] is Tyrosine-protein kinase SYK (Homo sapiens) (UniProt P43405). Particulars: at 10 µM.
For assay [2], the target named is T1, Mitogen-activated protein kinase kinase kinase 7 (Homo sapiens) (UniProt O43318).
T1 sequence (whole entry): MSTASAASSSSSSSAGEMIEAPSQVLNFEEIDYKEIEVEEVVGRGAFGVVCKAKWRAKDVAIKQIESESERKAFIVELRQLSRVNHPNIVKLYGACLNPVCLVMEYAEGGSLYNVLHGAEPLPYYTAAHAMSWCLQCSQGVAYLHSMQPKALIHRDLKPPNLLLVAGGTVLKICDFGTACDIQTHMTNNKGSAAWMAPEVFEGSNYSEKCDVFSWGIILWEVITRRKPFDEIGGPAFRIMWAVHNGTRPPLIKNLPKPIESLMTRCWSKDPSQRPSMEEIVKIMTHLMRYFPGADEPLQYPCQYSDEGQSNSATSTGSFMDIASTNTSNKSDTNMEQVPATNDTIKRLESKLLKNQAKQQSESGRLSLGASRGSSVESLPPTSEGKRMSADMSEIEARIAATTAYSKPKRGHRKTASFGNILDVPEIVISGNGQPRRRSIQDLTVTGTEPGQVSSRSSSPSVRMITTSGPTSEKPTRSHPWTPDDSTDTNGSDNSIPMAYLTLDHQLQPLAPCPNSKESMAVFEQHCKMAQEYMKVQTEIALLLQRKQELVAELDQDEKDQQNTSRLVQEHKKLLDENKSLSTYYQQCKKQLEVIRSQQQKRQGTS
Particulars: at 1 µM.

In assay [3] the target is T1, Mitogen-activated protein kinase kinase kinase 7 (Homo sapiens). Particulars: at 10 µM.
Assay [4] concerns the target T2, Serine/threonine-protein kinase TAO1 (Homo sapiens) (UniProt Q7L7X3).
T2 sequence (whole entry): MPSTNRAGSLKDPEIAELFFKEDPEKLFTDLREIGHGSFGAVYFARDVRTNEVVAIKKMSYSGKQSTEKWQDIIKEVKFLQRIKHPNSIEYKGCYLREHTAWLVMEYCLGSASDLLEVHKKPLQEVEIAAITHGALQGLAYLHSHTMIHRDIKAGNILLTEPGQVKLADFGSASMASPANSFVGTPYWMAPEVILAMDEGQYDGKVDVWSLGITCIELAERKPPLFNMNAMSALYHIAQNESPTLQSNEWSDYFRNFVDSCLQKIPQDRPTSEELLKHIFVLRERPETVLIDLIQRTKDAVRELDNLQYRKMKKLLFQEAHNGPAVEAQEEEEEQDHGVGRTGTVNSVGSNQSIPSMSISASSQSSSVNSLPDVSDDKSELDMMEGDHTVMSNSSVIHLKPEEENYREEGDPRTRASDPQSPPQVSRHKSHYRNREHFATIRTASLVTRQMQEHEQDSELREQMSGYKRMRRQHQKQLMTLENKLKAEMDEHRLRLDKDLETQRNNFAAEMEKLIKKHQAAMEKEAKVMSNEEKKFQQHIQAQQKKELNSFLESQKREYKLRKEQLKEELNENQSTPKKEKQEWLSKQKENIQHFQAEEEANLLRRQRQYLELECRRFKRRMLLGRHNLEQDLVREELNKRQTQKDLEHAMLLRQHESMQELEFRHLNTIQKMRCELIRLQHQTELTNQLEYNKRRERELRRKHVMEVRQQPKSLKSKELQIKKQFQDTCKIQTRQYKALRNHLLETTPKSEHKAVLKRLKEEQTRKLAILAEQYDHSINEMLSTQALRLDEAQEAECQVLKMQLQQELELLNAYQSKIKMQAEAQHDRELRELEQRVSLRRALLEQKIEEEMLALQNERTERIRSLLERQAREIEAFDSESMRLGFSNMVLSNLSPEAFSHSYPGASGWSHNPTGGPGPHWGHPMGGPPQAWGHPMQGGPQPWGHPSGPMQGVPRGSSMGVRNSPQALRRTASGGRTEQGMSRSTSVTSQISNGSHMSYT
Particulars: at 1 µM.

The target of assay [5] is T2, Serine/threonine-protein kinase TAO1 (Homo sapiens). Particulars: at 10 µM.
Assay [6] deals with T3, Serine/threonine-protein kinase TAO2 (Homo sapiens) (UniProt Q9UL54).
T3 sequence (whole entry): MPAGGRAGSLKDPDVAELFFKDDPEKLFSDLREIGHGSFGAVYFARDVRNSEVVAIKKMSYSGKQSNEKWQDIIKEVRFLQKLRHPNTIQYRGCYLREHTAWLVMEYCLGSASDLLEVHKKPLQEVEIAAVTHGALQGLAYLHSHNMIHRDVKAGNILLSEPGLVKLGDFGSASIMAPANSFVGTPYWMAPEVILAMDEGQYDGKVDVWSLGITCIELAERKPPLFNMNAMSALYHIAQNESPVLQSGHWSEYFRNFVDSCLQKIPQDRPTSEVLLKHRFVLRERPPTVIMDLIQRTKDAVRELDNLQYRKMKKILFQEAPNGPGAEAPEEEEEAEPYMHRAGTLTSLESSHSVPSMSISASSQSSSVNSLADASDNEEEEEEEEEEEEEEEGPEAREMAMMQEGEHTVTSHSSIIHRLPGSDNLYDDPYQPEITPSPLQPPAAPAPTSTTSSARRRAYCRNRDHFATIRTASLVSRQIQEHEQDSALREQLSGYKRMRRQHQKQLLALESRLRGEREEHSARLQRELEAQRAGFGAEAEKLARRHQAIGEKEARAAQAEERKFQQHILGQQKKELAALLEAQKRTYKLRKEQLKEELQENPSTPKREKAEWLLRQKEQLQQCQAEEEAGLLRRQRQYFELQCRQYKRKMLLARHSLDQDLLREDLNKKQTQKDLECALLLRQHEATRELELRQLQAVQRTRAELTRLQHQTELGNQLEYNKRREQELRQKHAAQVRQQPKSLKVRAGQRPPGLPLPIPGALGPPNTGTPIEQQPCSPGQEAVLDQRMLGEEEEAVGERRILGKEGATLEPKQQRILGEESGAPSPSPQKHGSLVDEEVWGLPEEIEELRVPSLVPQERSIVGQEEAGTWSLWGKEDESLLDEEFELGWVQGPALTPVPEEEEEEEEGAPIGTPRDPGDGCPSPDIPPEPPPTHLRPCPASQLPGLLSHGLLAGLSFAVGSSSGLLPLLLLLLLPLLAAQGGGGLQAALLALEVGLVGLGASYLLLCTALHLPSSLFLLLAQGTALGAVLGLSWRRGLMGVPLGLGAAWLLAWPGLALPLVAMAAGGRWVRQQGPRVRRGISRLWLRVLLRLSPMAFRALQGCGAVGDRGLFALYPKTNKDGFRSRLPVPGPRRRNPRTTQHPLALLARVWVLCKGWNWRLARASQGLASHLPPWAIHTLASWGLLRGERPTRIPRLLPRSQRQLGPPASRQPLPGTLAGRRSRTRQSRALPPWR
The following applies: at 1 µM.

Assay [7] deals with T3, Serine/threonine-protein kinase TAO2 (Homo sapiens). Particulars: at 10 µM.
Assay [8] deals with T4, Serine/threonine-protein kinase TAO3 (Homo sapiens) (UniProt Q9H2K8).
T4 sequence (whole entry): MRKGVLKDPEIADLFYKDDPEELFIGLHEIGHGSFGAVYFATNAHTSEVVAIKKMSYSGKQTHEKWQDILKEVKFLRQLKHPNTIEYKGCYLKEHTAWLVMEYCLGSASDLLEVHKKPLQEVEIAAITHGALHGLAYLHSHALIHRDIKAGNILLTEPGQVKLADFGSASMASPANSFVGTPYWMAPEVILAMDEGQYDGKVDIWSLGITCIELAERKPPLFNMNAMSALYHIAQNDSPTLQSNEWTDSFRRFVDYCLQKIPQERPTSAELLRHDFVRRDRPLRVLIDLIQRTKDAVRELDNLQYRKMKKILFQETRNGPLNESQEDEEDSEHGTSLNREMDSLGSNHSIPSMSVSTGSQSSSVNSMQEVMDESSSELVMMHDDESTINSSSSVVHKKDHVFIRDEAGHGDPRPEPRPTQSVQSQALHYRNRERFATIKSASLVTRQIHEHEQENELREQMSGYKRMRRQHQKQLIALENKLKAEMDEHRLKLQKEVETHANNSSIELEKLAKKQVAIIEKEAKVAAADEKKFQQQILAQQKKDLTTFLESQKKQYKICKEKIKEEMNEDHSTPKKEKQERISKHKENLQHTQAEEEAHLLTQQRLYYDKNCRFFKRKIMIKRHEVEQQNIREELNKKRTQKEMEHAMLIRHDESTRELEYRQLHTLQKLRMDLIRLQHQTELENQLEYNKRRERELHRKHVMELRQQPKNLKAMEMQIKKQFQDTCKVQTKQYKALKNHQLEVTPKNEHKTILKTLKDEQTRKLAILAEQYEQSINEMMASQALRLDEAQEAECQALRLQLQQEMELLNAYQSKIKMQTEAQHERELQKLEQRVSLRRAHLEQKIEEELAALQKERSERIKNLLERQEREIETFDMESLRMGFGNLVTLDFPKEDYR
The following applies: at 1 µM.

Assay [9] has as its target T4, Serine/threonine-protein kinase TAO3 (Homo sapiens). Particulars: at 10 µM.
The target of assay [10] is T5, Serine/threonine-protein kinase TBK1 (Homo sapiens) (UniProt Q9UHD2).
T5 sequence (whole entry): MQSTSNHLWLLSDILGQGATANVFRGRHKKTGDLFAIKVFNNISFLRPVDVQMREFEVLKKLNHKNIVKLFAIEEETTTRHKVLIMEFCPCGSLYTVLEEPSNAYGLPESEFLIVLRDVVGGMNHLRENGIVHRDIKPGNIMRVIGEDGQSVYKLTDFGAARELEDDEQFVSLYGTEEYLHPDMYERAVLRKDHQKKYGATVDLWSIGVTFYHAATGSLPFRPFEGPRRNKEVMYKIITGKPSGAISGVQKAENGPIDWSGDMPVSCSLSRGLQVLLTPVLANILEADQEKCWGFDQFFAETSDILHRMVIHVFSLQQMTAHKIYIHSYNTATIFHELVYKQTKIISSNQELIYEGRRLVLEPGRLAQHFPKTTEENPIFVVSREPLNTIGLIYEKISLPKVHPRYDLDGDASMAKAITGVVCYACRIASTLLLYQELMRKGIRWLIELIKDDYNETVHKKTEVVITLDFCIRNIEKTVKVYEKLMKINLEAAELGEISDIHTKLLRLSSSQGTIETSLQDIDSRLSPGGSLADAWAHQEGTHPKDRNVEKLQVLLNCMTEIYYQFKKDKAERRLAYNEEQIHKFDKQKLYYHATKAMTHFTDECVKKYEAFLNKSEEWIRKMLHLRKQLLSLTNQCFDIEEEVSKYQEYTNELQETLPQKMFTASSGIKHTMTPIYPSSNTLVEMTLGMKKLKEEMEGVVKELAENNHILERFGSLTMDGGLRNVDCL
Particulars: at 1 µM.

With `CC(C)n1cnc2/c(=N/c3cccc(Cl)c3)nc(NCCO)[nH]c21`, the residual activity in assay [1] is 56%; in assay [2], 77%; in assay [3], 24%; in [4], 87%; in assay [5], 59%; in [6] it was 70%. Besides, the residual activity in [7] was 63%; in assay [8], 93%; in assay [9], 54%; in assay [10], 57%.
